Measured values as given in PubChem BioAssay AID602156 (GNF / Scripps Winzeler lab, 2011).
The whole screen tested about 5,700 compounds, of which about 280 (4.9%) were called active. How the calls were made is not given here. These entries were drawn from the full list.

Assay: exo-erythrocytic parasite development inhibition – imaging, Malaria Box, P. yoelii, HepG2-A16-CD81EGFP, dose response (AID 602156)
Conditions: P. yoelii liver stage in HepG2-A16-CD81EGFP

outcome, inactive:
CC(C)=CCCC(C)=CCCC(C)NCCN1CCNCC1 (stereo not given), C=CCNC(=O)c1ccc2c(c1)N=CN(CCOc1ccccc1)C2, Cn1c(SCC2CCCO2)nnc1C1CCN(C/C=C/c2ccccc2)CC1 (stereo not given), Cc1cc(S(=O)(=O)N2CCN(Cc3ccccc3)CC2)ccc1-n1cnnn1, COc1ccc(S(=O)(=O)ON=C2C=C(C(C)C)C(=O)C=C2C)cc1, COc1ccc(NC(=O)C2c3ccccc3C(=O)N(CC(C)C)C2c2cccs2)cc1OC (stereo not given), COc1ccc(NC(=O)/C=C/c2ccccc2Cl)cc1, O=C1CC(c2ccccc2)CC2=C1C(c1cc(F)ccc1F)Nc1ccccc1N2 (stereo not given), CCCCCCCCCC(=O)N1CCN(C(CC)c2nc3ccccc3c(=O)n2C)CC1 (stereo not given), CC(c1nc2ccccc2c(=O)n1-c1ccc(Br)cc1)N1CCN(S(=O)(=O)c2ccc3ccccc3c2)C(C)C1 (stereo not given), CCCCCCCCC(=O)N1CCN(C(CC)c2nc3ccccc3c(=O)n2C)CC1 (stereo not given), CCC(NC1CCCCC1)c1nc2ccccc2c(=O)n1C (stereo not given), CC(c1nc2ccc(Cl)cc2c(=O)n1C)N1CCN(C(=O)C(C)(C)C)CC1 (stereo not given), CCCCC(CC)C(=O)N1CCN(C(C)c2nc3ccc(Cl)cc3c(=O)n2C)CC1 (stereo not given), COc1ccc(/C=C2\N=C(c3ccc(Cl)cc3)N(c3ccccc3)C2=O)cc1OC, O=C(NCCCNC(=O)Nc1cccc(C2=NCCN2)c1)Nc1cccc(C2=NCCN2)c1, CC(C)c1ccc(NC(=O)C=Cc2ccccc2Cl)cc1, COC(=O)c1sccc1S(=O)(=O)N1CCCC(c2[nH]ncc2-c2ccccc2)C1 (stereo not given), Cc1cccc(Nc2nc3nonc3nc2NN=Cc2cccs2)c1C, O=C(NCCC(c1ccccc1)c1ccccc1)c1cccc([N+](=O)[O-])c1, COC(=O)c1ccc(C=NNc2cc(C)nc3ccc(OC)cc23)cc1, O=S(=O)(/C=C/c1ccccc1)NCCCCNc1ccnc2cc(Cl)ccc12, CCN(CC)Cc1cc(Nc2nc3ccccc3[nH]2)cc(CN(CC)CC)c1O, CC[n+]1c(C=C2Sc3ccccc3N2C)ccc2ccc(C)cc21, O=C(CNCCc1ccccc1)NC(c1ccccc1)c1ccccc1, O=C(c1c2c(nc3ccccc13)CCC2)N1CCc2ccccc21, O=C(O)c1cc([N+](=O)[O-])ccc1Oc1cncc(Cl)c1, CCCN(CCC)CC(O)COc1ccccc1C(=O)Nc1ccccc1 (stereo not given), CCn1c(SCC(=O)N(c2ccccc2)c2ccccc2)nc2sc3c(c2c1=O)CCN(C)C3, Cc1cccc(CCNc2cc(C)nc3ncnn23)c1, COc1ccccc1N1CCN(C(=O)Nc2ccc3ccccc3c2)CC1, Oc1ccc(-c2cnccn2)cc1CNC1CCN(Cc2ccccc2)CC1, CC1(C)C2CCC1(C)C(NCc1ccccc1O)C2 (stereo not given), COc1ccc(OC)c(-c2ccc(O)c(CNCc3ccccc3OC)c2)c1, COc1ccc(CNC(=O)C2CNCC2c2ccc(C(F)(F)F)cc2)cc1 (stereo not given), COc1cccc(CNC(=O)[C@@H]2CNC[C@H]2c2ccc(C(F)(F)F)cc2)c1, CCCCCN1/C(=C\C=C\c2n(CC)c3cc(Cl)c(Cl)cc3[n+]2CCCCC)N(CC)c2cc(Cl)c(Cl)cc21, COc1ccc(-c2cc(C(=O)NCc3cccnc3)no2)cc1OC, CC(C)CC(NC(=O)C(=Cc1ccco1)NC(=O)c1ccccc1)C(=O)OCc1ccccc1 (stereo not given), O=C(CSc1nc2ccccc2[nH]1)Nc1ccc2c(c1)OCO2, c1ccc2c(NC3CCCC3)nc(Nc3ccc4c(c3)OCO4)nc2c1, CC(C)(C)C1=NN(CC(=O)Nc2ccc3c(c2)OCO3)C(=O)c2cc3ccccc3n2C1, O=C(Nc1ccc2c(c1)OCO2)c1cc2cc(C3(O)CCN(CCCc4ccccc4)CC3)ccc2o1, CC(C)CN1CCC(O)(c2ccc3oc(C(=O)Nc4ccc5c(c4)OCO5)cc3c2)CC1, Clc1cccc(CSc2nc(Nc3ccc4c(c3)OCO4)c3ccccc3n2)c1, CCCc1ccc(OCCNC(=O)CCNC(=O)Nc2cccc(Cl)c2)cc1, CC(C)CNC(=O)c1ccc(OC2CCN(CC3CCCCC3)CC2)c(Cl)c1, CC(C)CN(CC(=O)Nc1cc(C(C)(C)C)nn1-c1ccccc1)C(=O)c1cc(Cl)cc(Cl)c1, O=C(Nc1ccc(-n2cnnn2)cc1)C1CCN(Cc2ccc(OC(F)F)cc2)CC1, CCC(C)OC(=O)C1=C(C)NC2=C(C(=O)CC(c3ccc(Cl)cc3)C2)C1c1ccccc1F (stereo not given), N#Cc1cc(Oc2ccc(-c3cnc4ccccc4n3)cc2)nc2ccccc12, COc1ccc(C2C(C(=O)Nc3cccc(OC)c3)c3ccccc3C(=O)N2C2CCCCC2)cc1 (stereo not given), CC[n+]1c(C=CC=C2N(C)c3ccccc3C2(C)C)n(-c2ccccc2)c2ccccc21, COc1ccc(NC(=O)NCc2cccn2Cc2ccc(F)cc2)cc1OC, Cn1nc(C(=O)N2CCCCCC2)c2c1CCC(NCC(C)(C)N1CCOCC1)C2 (stereo not given), C=C(Cl)CSc1nnc(CCNC(=O)c2ccc(C)cc2)n1-c1ccc(F)cc1, CCCc1nc2ccc(NC(=O)NCC)cc2c(=O)n1Cc1ccc(-c2ccccc2)cc1, CCc1nc2ccc(NC(=O)c3ccncc3)cc2c(=O)n1Cc1cccc(OC)c1, COc1cc(OC)cc(C(=O)N(CCCC(C)Nc2cc(OC)cc3cccnc23)Cc2ccc(Cl)cc2)c1 (stereo not given), COc1cc(C(=O)C=CNc2ccc(N(C)C)cc2)cc(OC)c1OC, CCC(Cc1cnc2nc(N)nc(N)c2n1)c1ccc(C(=O)N[C@@H](CCC(=O)O)C(=O)O)cc1 (stereo not given in full), CCCCCCc1cc2cc(-c3nc4ccccc4[nH]3)c(=Nc3ccccc3C)oc2cc1O, CC(C)(C)c1nn(-c2ccc(Cl)cc2)c2[nH]c(=O)c(CNCc3ccccc3)cc12, c1ccc2c(NCCNc3c4ccccc4nc4ccccc34)c3ccccc3nc2c1, COc1ccccc1N1CCN(Cc2cc(C(C)C)c(C)cc2O)CC1, N#CN=C(N)c1sc(Nc2ccccc2)nc1N, CC1[C@H]2NC[C@H](C)C[C@]2(O)O[C@@H]2C[C@H]3[C@@H]4CC[C@H]5C[C@@H](N)CC[C@]5(C)C4CC[C@]3(C)[C@@H]12 (stereo not given in full), O=C(Nc1ccc(Cl)c(Cl)c1)Nc1ccc(Cl)c(Cl)c1, N=c1c2c(n(Cc3ccc(Cl)c(Cl)c3)c3c1CCC3)CCCC2, COc1ccc(C2CC(=O)C3=C(C2)NC(C)=C(C(=O)OC2CCCC2)C3c2ccccc2)cc1 (stereo not given), COCCSc1nc2sc3c(c2c(=O)n1-c1ccc(OC)cc1)CCN(C)C3, Cc1ccc2nc3c(c(Nc4ccc(N(C)C)cc4)c2c1)CCC3, Cc1ccc(-c2nc3cc(NC(=O)c4ccc([N+](=O)[O-])o4)ccc3o2)cc1Br, Nc1cc(C(=O)Nc2cccc(C3=NCCN3)c2)ccc1C(=O)Nc1cccc(C2=NCCN2)c1, CCCCCC1CCCc2c1[nH]c1cc(Cl)ccc1c2=O (stereo not given), O=C(NCc1ccccc1)c1cnc(NCCCN2CCCC2)nc1NCCc1ccccc1, CC(C)c1ccc(C=CC(=O)NCc2ccco2)cc1, CCc1c(C)nc(SCC(=O)NNC(C)=O)[nH]c1=O, FC(F)(F)c1cccc(-c2nc3c(s2)CN(C2CCCC2)CC3)c1, Cc1c(/C=C2\SC(=Nc3ccccc3F)N(C3CCCCC3)C2=O)c2ccccc2n1CC(N)=O, Clc1ccc(-c2nc3ncc(Cl)cc3[nH]2)cc1, COc1cccc(-c2ccc(O)c(CN3CCC(C)CC3)c2)n1, Clc1ccc(Nc2nc(NCc3ccco3)c3ccccc3n2)cc1, CCOC(=O)c1sc(NC(=O)CSc2nnc(CNC(=O)COc3ccc(Cl)cc3)n2C)c(C(=O)OCC)c1C, COc1ccc(N=C(C)C2=C(O)c3ccccc3C2=O)c(OC)c1, CN(C)c1ccc(/C=C/C=C/c2cc[n+](C)cc2)cc1, CCCCCCCCCCOC(=O)Cn1c(C)[n+](C)c2ccccc21, COCCn1nnnc1C(c1cc2cc3c(cc2[nH]c1=O)OCCO3)N1CCC(O)CC1 (stereo not given), COc1cc2nc(NCc3ccccn3)n3nc(-c4ccccc4)nc3c2cc1OC, CCN1C(=S)NC2c3cc(C)ccc3OC13CCCC23 (stereo not given), Cc1ccc(NC(=O)CCCCC(=O)Nc2ccc(C)c(Br)c2)cc1Br, C#CC(C)(C)NC(=O)c1ccc(-c2ccc(CC)cc2)cc1, CCC(c1nc2ccccc2c(=O)n1-c1cccc(C)c1)N(CCc1ccccc1)C(=O)Nc1c(C(C)C)cccc1C(C)C (stereo not given), CCC(c1nc2ccccc2c(=O)n1-c1cccc(C)c1)N(Cc1ccccc1)C(=O)Nc1c(C(C)C)cccc1C(C)C (stereo not given), COCCNC(=O)c1ccc(OC2CCN(CC(c3ccccc3)c3ccccc3)CC2)c(OC)c1, CCCNC(=O)c1ccc(OC2CCN(CC(c3ccccc3)c3ccccc3)CC2)c(OC)c1, COc1ccc(SC2CCN(C3CCOCC3)CC2)cc1, CCCCC(CC)C(=O)N(C)CCCNc1ccnc2cc(Cl)ccc12 (stereo not given), O=C(NCC1CCCO1)c1cnc(NCCCn2ccnc2)nc1NCCc1ccccc1 (stereo not given), Cc1cc(C)nc(N=C(N)Nc2ccccc2O)n1
